{"source": "PubChem BioAssay (NCATS)", "note": "Inconclusive results are not listed. Where a call stands in place of a potency, no number is given. Values without a mark were called inactive. Activity calls are given as the source filed them. Calls come from the whole dose curve; as a rule, active = well fitted cell-killing curve with a large enough effect; inconclusive = small, poorly fitted or top-dose-only effect, or effect the other way; inactive = no such curve, though single readings can be large or run the other way. Potency is the fitted concentration of half-maximal effect.", "data": [{"assay": "Viability qHTS for spleen associated tyrosine kinase inhibitor (SYKi) naive MV4-11 cells (AID 1963823); note: nearly all actives have a fitted effect of over 40% in size", "conditions": "MV4-11 AML viability, CellTiter-Glo luminescence, 72 h; series mostly up to 45 µM", "text": "Department of Medicine, Hematology/Oncology\nUniversity Hospital Frankfurt, Germany.\nTrials have shown promising clinical activity of the selective SYK inhibitor entospletinib in patients with high expressing HOXA9/MEIS1 acute leukemias. As the development of resistance mechanisms is a common problem in the use of targeted drugs, we performed a chemical library screen to identify drug sensitivities in SYK inhibitor resistant AML cells. […] Glucocorticoids are potent immunosuppressants which work in part by inhibiting the transcription of cytokine genes.\nDescribed herein is a viability screen to look for activity in the SYK inhibitor naive cell line against four NCATS compound libraries (MIPE 5.0, NPC, NPACT, and Kinase) totaling 11372 compounds. Active hits were reacquired for confirmation and further secondary assay testing.\nSEQUENCE No. (e.g., 1, 2, 3, etc.); […] (e.g., Cells, Incubation, Reagent, etc.); VALUE; DESCRIPTION.\n1; Media; 2uL; white, solid-bottom Corning assay plate.\n2; Compounds; 23nL; Echo acoustic dispenser.\n3; Cell; 5uL; 500 cells per well.\n4: Incubation; 72hr; 37 C, 5% CO2, 95% humidity.\n5; Reagent; 3uL; CellTiter-Glo reagent (Promega).\n6; Incubation; 10min; room temperature.\n7; Detection; Luminescence; ViewLux plate reader (PerkinElmer).\nNOTES (numbers refer to Sequence numbers above\n1. Quantitative high-throughput screening (qHTS) of small molecule compounds was conducted on naive SYKi MV4-11 cell line.\n2. Twenty-three nanoliter of small molecule compounds were added to each assay plates using the Echo acoustic dispenser (Beckman Coulter).\n3. Cells were seeded into the assay plates at a final density of 500 cells in 5uL of media per well using the Multi-drop Combi dispenser.\n4. Plates were covered with stainless steel gasketed lids and incubated for 72 hours at standard cell culture conditions.\n5. Viability was assessed by adding 3uL of CellTiter-Glo detection reagent (Promega).\n6. Plates were covered with gasket lids and incubated for 10 minutes at room temperature.\n7. Luminescence was measured on a ViewLux plate reader (PerkinElmer).", "values": [{"smiles": "CCOC(=O)c1cccc(CNc2ccc(N(C)C(=O)Nc3ccccc3)cc2)c1", "Potency": "18400 nM (active)"}, {"smiles": "C=C(C)C(=O)OC1CC(CO)CCC/C(CO)=C/C2OC(=O)C(=C)C21", "note": "(stereo not given)", "Potency": "1610 nM (active)"}, {"smiles": "Fc1cccc(-n2cnc3c(NCc4nc5c(F)c(F)ccc5[nH]4)nc(N4CCOCC4)nc32)c1", "Potency": "59 nM (active)"}, {"smiles": "C=C1[C@H](OC(C)=O)[C@H]2[C@@H](OC(C)=O)C(C)C[C@]2(OC(C)=O)C(=O)[C@H](C)/C=C/C(C)(C)C(=O)[C@H](OC(=O)C(C)C)[C@H]1OC(C)=O", "note": "(stereo not given in full)", "Potency": "inactive"}, {"smiles": "O=C1OC2(c3ccccc31)c1cc(I)c(O)c(I)c1Oc1c2cc(I)c(O)c1I", "Potency": "inactive"}, {"smiles": "C[C@@H]1O[C@@H](O[C@H]2[C@H](O[C@H]3[C@H](O[C@H]4CC[C@@]5(C)C(CC[C@]6(C)C5CC=C5[C@@H]7CC(C)(C)C[C@@H](O)[C@]7(C)CC[C@]56C)C4(C)C)O[C@H](C(=O)O)[C@@H](O)[C@@H]3O)O[C@H](C(=O)O)[C@H](O)[C@@H]2O)[C@H](O)[C@H](O)[C@H]1O", "note": "(stereo not given in full)", "viability (% of control)": "101% [at 9.25 µM]"}, {"smiles": "C[C@@H]1O[C@@H](O[C@H]2[C@H](OC(=O)[C@]34CCC(C)(C)C[C@H]3C3=CCC5[C@@]6(C)CC[C@H](O[C@@H]7O[C@H](C(=O)O)[C@@H](O)[C@H](O)[C@H]7O[C@@H]7O[C@H](CO)[C@H](O)[C@H](O)[C@H]7O)[C@@](C)(C=O)C6CC[C@@]5(C)[C@]3(C)C[C@H]4O)O[C@H](C)[C@H](O[C@@H]3O[C@H](C)[C@H](O)[C@H](O)[C@H]3O)[C@@H]2O)[C@H](O)[C@H](O)[C@H]1O[C@@H]1OC[C@@H](O)[C@H](O[C@@H]2O[C@H](CO)[C@@H](O)[C@H](O)[C@H]2O)[C@H]1O", "note": "(stereo not given in full)", "viability (% of control)": "5.74% [at 4.97 µM]"}, {"smiles": "C=C(C)[C@@H]1CC[C@]2(C(=O)O)CC[C@]3(C)C(CCC4[C@]5(C)C(CC[C@]43C)C(C)(C)[C@@H](O)[C@@H]5C(=O)O)C12", "note": "(stereo not given in full)", "Potency": "inactive"}, {"smiles": "Nc1c2c(nc3ccccc13)CCCC2O", "note": "(stereo not given)", "Potency": "inactive"}, {"smiles": "CC(C)=CCC/C(C)=C/CC/C(C)=C/CCC(=O)OC/C=C(\\C)CCC=C(C)C", "Potency": "inactive"}, {"smiles": "CC[C@]1(O)CC2CN(CCc3c([nH]c4ccccc34)[C@@](C(=O)OC)(c3cc4c(cc3OC)N(C=O)[C@H]3[C@@](O)(C(=O)OC)[C@H](OC(C)=O)[C@]5(CC)C=CCN6CC[C@]43[C@@H]65)C2)C1", "note": "(stereo not given in full)", "Potency": "80.5 nM (active)"}, {"smiles": "CCN1/C(=C/C=C/c2sc3ccccc3[n+]2CC)Sc2ccccc21", "Potency": "18.4 nM (active)"}, {"smiles": "C[C@@H]1C[C@H]2[C@@H]3C[C@H](F)C4=CC(=O)C=C[C@]4(C)[C@@]3(F)[C@@H](O)C[C@]2(C)[C@@]1(O)C(=O)CO", "Potency": "335 nM (active)"}, {"smiles": "CCC(=O)O[C@H]1[C@H](O[C@@H]2[C@@H](C)[C@H](O[C@H]3C[C@@](C)(OC)[C@@H](O)[C@H](C)O3)[C@@H](C)C(=O)O[C@H](CC)[C@@](C)(O)[C@H](O)[C@@H](C)C(=O)[C@H](C)C[C@@]2(C)O)O[C@H](C)C[C@@H]1N(C)C", "Potency": "inactive"}, {"smiles": "CC(=O)OCC(=O)NCCCOc1cccc(CN2CCCCC2)c1", "Potency": "inactive"}, {"smiles": "COc1cnc(-n2cnc(C)n2)c2[nH]cc(C(=O)C(=O)N3CCN(C(=O)c4ccccc4)CC3)c12", "Potency": "inactive"}, {"smiles": "NCCCCNCCCN", "Potency": "5900 nM (active)"}, {"smiles": "O=C1CC2(CCCC2)CC(=O)N1CCNCC1COc2ccccc2O1", "note": "(stereo not given)", "Potency": "inactive"}, {"smiles": "CN(C)/C(N)=N/C(=N)N", "Potency": "inactive"}, {"smiles": "C=C1[C@H](OC(C)=O)[C@H]2[C@@H](OC(=O)c3ccccc3)[C@@H](C)C[C@]2(O)[C@@H](OC(C)=O)[C@H](C)/C=C/C(C)(C)C(=O)[C@H](OC(C)=O)[C@H]1OC(C)=O", "Potency": "inactive"}, {"smiles": "COc1cccc(OC)c1C(=O)N[C@@H]1C(=O)N2[C@@H]1SC(C)(C)[C@@H]2C(=O)O", "Potency": "inactive"}, {"smiles": "O=C(NO)c1ccc(C2=Nc3ccccc3Oc3ccccc32)cc1", "Potency": "3320 nM (active)"}, {"smiles": "CC(CO[C@@H]1O[C@H](COC(=O)/C=C/c2ccc(O)c(O)c2)[C@@H](O)[C@H](O)[C@H]1O)C1(O)COC(=O)C1", "note": "(stereo not given in full)", "Potency": "inactive"}, {"smiles": "Cn1ccc2cc3c(cc21)CCN3C(=O)Nc1cccnc1", "Potency": "inactive"}, {"smiles": "CC1=C(C)C(=O)C(CCCCC#CCCCC#CCO)=C(C)C1=O", "Potency": "11900 nM (active)"}, {"smiles": "O=C(O)C1CCCN(CCC=C(c2ccccc2)c2ccccc2)C1", "note": "(stereo not given)", "Potency": "inactive"}, {"smiles": "COc1ccc(CN2C(=O)C(=O)c3cc(S(=O)(=O)N4CCC[C@H]4COc4cccnc4)ccc32)cc1", "Potency": "inactive"}, {"smiles": "COc1ccc([C@@H]2Sc3ccccc3N(CCN(C)C)C(=O)[C@@H]2OC(C)=O)cc1", "Potency": "inactive"}, {"smiles": "N[C@@H](CC(=O)N1CCn2c(nnc2C(F)(F)F)C1)Cc1[nH]nc2c(F)c(F)ccc12", "Potency": "inactive"}, {"smiles": "C=CC(=O)N1CCC[C@@H](n2nc(-c3cccc(C(=O)Nc4ccc(C(C)C)c(C)c4)c3)c3c(N)ncnc32)C1", "Potency": "1460 nM (active)"}, {"smiles": "CN1CC(=O)N2[C@H](c3ccc4c(c3)OCO4)c3[nH]c4ccccc4c3C[C@@H]2C1=O", "Potency": "inactive"}, {"smiles": "CC(C)C(C(=O)N(C)C(C)C(N)=O)N(C)C(=O)C1CCCN1C(=O)/C=C/C=C/C(O)C(C)O", "note": "(stereo not given)", "Potency": "inactive"}, {"smiles": "N#Cc1ccnc(N2C(=O)CC[C@H]2C(=O)N(c2cncc(F)c2)[C@H](C(=O)NC2CC(F)(F)C2)c2ccccc2Cl)c1", "Potency": "inactive"}, {"smiles": "CN[C@@H]1C[C@H]2O[C@@](C)([C@@H]1OC)n1c3ccccc3c3c4c(c5c6ccccc6n2c5c31)C(=O)N[C@H]4O", "Potency": "11.9 nM (active)"}, {"smiles": "COc1ccc(Cl)cc1[C@@]1(F)C(=O)Nc2cc(C(F)(F)F)ccc21", "Potency": "9200 nM (active)"}, {"smiles": "Cc1cn2cc(C(=O)N(C)CCO)cc(NC3CCOc4cccc(C)c43)c2n1", "note": "(stereo not given)", "Potency": "inactive"}, {"smiles": "CC(=O)[C@]1(O)Cc2c(O)c3c(c(O)c2[C@@H](O[C@H]2C[C@H](N)[C@H](O)[C@H](C)O2)C1)C(=O)c1ccccc1C3=O", "Potency": "75 nM (active)"}, {"smiles": "Cc1cc(NS(=O)(=O)c2ccc(N)cc2)no1", "Potency": "inactive"}, {"smiles": "CONC(=O)c1ccccc1Nc1cc(Nc2cc(C)nn2C(C)C)ncc1Cl", "Potency": "6610 nM (active)"}, {"smiles": "COc1cc(/C=C/C(N)=O)cc(OC)c1OC", "Potency": "inactive"}]}]}
